13 sequences from PMC11006913 can be followed below.

Where a chain is given by its changes, count along the chain named.

Assay in all cases: PBM; 200 nM protein, PBS
Holding throughout (conditions): dsDNA, one strand shown

Assay [1] concerns the target HESX1 (Homo sapiens, UniProt Q9UBX0 95-180, R165K).
Assay [2] concerns the target HESX1 (Homo sapiens, UniProt Q9UBX0 95-180).
For assay [3], the target named is HESX1 (Homo sapiens, UniProt Q9UBX0 95-180, R109Q).
The target of assay [4] is HESX1 (Homo sapiens, UniProt Q9UBX0 95-180, P111T).
Assay [5] deals with T1, NKX2-6 (Homo sapiens, UniProt A6NCS4 118-204).
T1 sequence: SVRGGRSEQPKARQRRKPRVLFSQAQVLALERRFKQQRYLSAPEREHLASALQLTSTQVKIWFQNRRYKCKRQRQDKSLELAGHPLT

In assay [6] the target is T2, NKX2-6 (Homo sapiens, UniProt A6NCS4 118-204, F151L).
T2 sequence: T1 sequence with F34L

The target of assay [7] is HESX1 (Homo sapiens, UniProt Q9UBX0 95-180, F115L).
Assay [8] deals with T3, NKX2-6 (Homo sapiens, UniProt A6NCS4 118-204, R150C).
T3 sequence: T1 sequence with R33C

Assay [9] addresses VAX1 (Homo sapiens, UniProt Q5SQQ9 86-172).
Assay [10] concerns the target VAX1 (Homo sapiens, UniProt Q5SQQ9 86-172, T142I).
The target of assay [11] is VAX1 (Homo sapiens, UniProt Q5SQQ9 86-172, K157R).
VAX1 (Homo sapiens, UniProt Q5SQQ9 86-172, K157R), sequence (Q5SQQ9 86-172 K157R): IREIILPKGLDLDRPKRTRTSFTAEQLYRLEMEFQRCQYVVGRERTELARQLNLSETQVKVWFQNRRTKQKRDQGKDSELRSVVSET

HESX1 (Homo sapiens, UniProt Q9UBX0 95-180, R165K), sequence (Q9UBX0 95-180 R165K): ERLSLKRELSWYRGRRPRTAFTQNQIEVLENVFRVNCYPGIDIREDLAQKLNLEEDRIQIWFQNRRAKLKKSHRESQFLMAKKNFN
HESX1 (Homo sapiens, UniProt Q9UBX0 95-180), sequence (Q9UBX0 95-180): as the sequence (Q9UBX0 95-180 R165K) above, with K71R counted along it
HESX1 (Homo sapiens, UniProt Q9UBX0 95-180, P111T), sequence (Q9UBX0 95-180 P111T): as the sequence (Q9UBX0 95-180 R165K) above, with P17T, K71R counted along it
HESX1 (Homo sapiens, UniProt Q9UBX0 95-180, R109Q), sequence (Q9UBX0 95-180 R109Q): as the sequence (Q9UBX0 95-180 R165K) above, with R15Q, K71R counted along it
HESX1 (Homo sapiens, UniProt Q9UBX0 95-180, F115L), sequence (Q9UBX0 95-180 F115L): as the sequence (Q9UBX0 95-180 R165K) above, with F21L, K71R counted along it
VAX1 (Homo sapiens, UniProt Q5SQQ9 86-172), sequence (Q5SQQ9 86-172): as the sequence (Q5SQQ9 86-172 K157R) above, with R72K counted along it
VAX1 (Homo sapiens, UniProt Q5SQQ9 86-172, T142I), sequence (Q5SQQ9 86-172 T142I): as the sequence (Q5SQQ9 86-172 K157R) above, with T57I, R72K counted along it

Consider AACTCATA, for which the binding signal is 7.51 upbm affinity estimate (log intensity, higher = more binding, comparable within an allelic series) with HESX1 [1]; 7.49 upbm affinity estimate (log intensity, higher = more binding, comparable within an allelic series) with HESX1 [2]; 7.12 upbm affinity estimate (log intensity, higher = more binding, comparable within an allelic series) in the assay with HESX1 [3]; 7.23 upbm affinity estimate (log intensity, higher = more binding, comparable within an allelic series) in the assay with HESX1 [4].
As to CAGCTCGG, the binding signal with HESX1 [1] was 6.3 upbm affinity estimate (log intensity, higher = more binding, comparable within an allelic series); in the assay with HESX1 [2], 6.27 upbm affinity estimate (log intensity, higher = more binding, comparable within an allelic series); in the assay with NKX2-6 [5] it was 8.88 upbm affinity estimate (log intensity, higher = more binding, comparable within an allelic series); with HESX1 [3], 6.34 upbm affinity estimate (log intensity, higher = more binding, comparable within an allelic series); with HESX1 [4], 6.3 upbm affinity estimate (log intensity, higher = more binding, comparable within an allelic series); with NKX2-6 [6], 9.23 upbm affinity estimate (log intensity, higher = more binding, comparable within an allelic series). The binding signal with HESX1 [7] is 6.51 upbm affinity estimate (log intensity, higher = more binding, comparable within an allelic series).
In the case of CAGAGTCA, the binding signal with HESX1 [1] was 6.47 upbm affinity estimate (log intensity, higher = more binding, comparable within an allelic series); with HESX1 [2] it was 6.43 upbm affinity estimate (log intensity, higher = more binding, comparable within an allelic series); with HESX1 [3] it was 6.67 upbm affinity estimate (log intensity, higher = more binding, comparable within an allelic series); with HESX1 [4] it was 6.59 upbm affinity estimate (log intensity, higher = more binding, comparable within an allelic series); with HESX1 [7] it was 6.54 upbm affinity estimate (log intensity, higher = more binding, comparable within an allelic series).
As to AAGTTCCC, the binding signal is 6.43 upbm affinity estimate (log intensity, higher = more binding, comparable within an allelic series) with HESX1 [1]; 6.39 upbm affinity estimate (log intensity, higher = more binding, comparable within an allelic series) with HESX1 [2]; 6.56 upbm affinity estimate (log intensity, higher = more binding, comparable within an allelic series) with HESX1 [3]; 6.49 upbm affinity estimate (log intensity, higher = more binding, comparable within an allelic series) in the assay with HESX1 [4]; 6.65 upbm affinity estimate (log intensity, higher = more binding, comparable within an allelic series) in the assay with HESX1 [7].
With AGCCGGTC, the binding signal in the assay with HESX1 [1] was 6.51 upbm affinity estimate (log intensity, higher = more binding, comparable within an allelic series); with HESX1 [2] it was 6.44 upbm affinity estimate (log intensity, higher = more binding, comparable within an allelic series); with NKX2-6 [8], 9.54 upbm affinity estimate (log intensity, higher = more binding, comparable within an allelic series); with HESX1 [3], 6.51 upbm affinity estimate (log intensity, higher = more binding, comparable within an allelic series); in the assay with HESX1 [4], 6.57 upbm affinity estimate (log intensity, higher = more binding, comparable within an allelic series); in the assay with HESX1 [7] it was 6.52 upbm affinity estimate (log intensity, higher = more binding, comparable within an allelic series).
As to TCCTGCCA, the binding signal was 6.57 upbm affinity estimate (log intensity, higher = more binding, comparable within an allelic series) with HESX1 [1]; 6.47 upbm affinity estimate (log intensity, higher = more binding, comparable within an allelic series) with HESX1 [2]; 6.52 upbm affinity estimate (log intensity, higher = more binding, comparable within an allelic series) in the assay with HESX1 [3]; 6.56 upbm affinity estimate (log intensity, higher = more binding, comparable within an allelic series) in the assay with HESX1 [4]; 6.6 upbm affinity estimate (log intensity, higher = more binding, comparable within an allelic series) in the assay with HESX1 [7].
Regarding CCGAAAGC, the binding signal with HESX1 [1] was 6.49 upbm affinity estimate (log intensity, higher = more binding, comparable within an allelic series); with HESX1 [2], 6.52 upbm affinity estimate (log intensity, higher = more binding, comparable within an allelic series); with HESX1 [3], 6.56 upbm affinity estimate (log intensity, higher = more binding, comparable within an allelic series); with HESX1 [4], 6.47 upbm affinity estimate (log intensity, higher = more binding, comparable within an allelic series); in the assay with HESX1 [7], 6.52 upbm affinity estimate (log intensity, higher = more binding, comparable within an allelic series).
In the case of CAGTGCCG, the binding signal with HESX1 [1] is 6.35 upbm affinity estimate (log intensity, higher = more binding, comparable within an allelic series); in the assay with HESX1 [2], 6.41 upbm affinity estimate (log intensity, higher = more binding, comparable within an allelic series); with HESX1 [3], 6.49 upbm affinity estimate (log intensity, higher = more binding, comparable within an allelic series); in the assay with VAX1 [9], 7.15 upbm affinity estimate (log intensity, higher = more binding, comparable within an allelic series); with HESX1 [4], 6.42 upbm affinity estimate (log intensity, higher = more binding, comparable within an allelic series); with HESX1 [7] it was 6.53 upbm affinity estimate (log intensity, higher = more binding, comparable within an allelic series). For the same sequence, the binding signal is 7.27 upbm affinity estimate (log intensity, higher = more binding, comparable within an allelic series) with VAX1 [10] and 7.09 upbm affinity estimate (log intensity, higher = more binding, comparable within an allelic series) with VAX1 [11].
With CTCAATAC, the binding signal with HESX1 [1] is 7.27 upbm affinity estimate (log intensity, higher = more binding, comparable within an allelic series); with HESX1 [2], 7.48 upbm affinity estimate (log intensity, higher = more binding, comparable within an allelic series); with HESX1 [3], 7.22 upbm affinity estimate (log intensity, higher = more binding, comparable within an allelic series); with HESX1 [4], 7.29 upbm affinity estimate (log intensity, higher = more binding, comparable within an allelic series).
For the sequence CACCCGGC, the binding signal was 6.47 upbm affinity estimate (log intensity, higher = more binding, comparable within an allelic series) with HESX1 [1]; 6.48 upbm affinity estimate (log intensity, higher = more binding, comparable within an allelic series) with HESX1 [2]; 9.18 upbm affinity estimate (log intensity, higher = more binding, comparable within an allelic series) in the assay with NKX2-6 [5]; 6.53 upbm affinity estimate (log intensity, higher = more binding, comparable within an allelic series) in the assay with HESX1 [3]; 6.47 upbm affinity estimate (log intensity, higher = more binding, comparable within an allelic series) with HESX1 [4]; 9.14 upbm affinity estimate (log intensity, higher = more binding, comparable within an allelic series) in the assay with NKX2-6 [6]. Further, the binding signal in the assay with HESX1 [7] was 6.3 upbm affinity estimate (log intensity, higher = more binding, comparable within an allelic series).
On to AGGACCCC, for which the binding signal with HESX1 [1] was 6.46 upbm affinity estimate (log intensity, higher = more binding, comparable within an allelic series); with HESX1 [2] it was 6.46 upbm affinity estimate (log intensity, higher = more binding, comparable within an allelic series); with HESX1 [3], 6.63 upbm affinity estimate (log intensity, higher = more binding, comparable within an allelic series); with HESX1 [4], 6.47 upbm affinity estimate (log intensity, higher = more binding, comparable within an allelic series); in the assay with HESX1 [7], 6.62 upbm affinity estimate (log intensity, higher = more binding, comparable within an allelic series).
Consider AGGCAGCG, for which the binding signal with HESX1 [1] is 6.62 upbm affinity estimate (log intensity, higher = more binding, comparable within an allelic series); in the assay with HESX1 [2], 6.5 upbm affinity estimate (log intensity, higher = more binding, comparable within an allelic series); with HESX1 [3], 6.59 upbm affinity estimate (log intensity, higher = more binding, comparable within an allelic series); with HESX1 [4] it was 6.59 upbm affinity estimate (log intensity, higher = more binding, comparable within an allelic series); in the assay with HESX1 [7], 6.39 upbm affinity estimate (log intensity, higher = more binding, comparable within an allelic series).
With AAGGGCAC, the binding signal in the assay with HESX1 [1] is 6.53 upbm affinity estimate (log intensity, higher = more binding, comparable within an allelic series); with HESX1 [2] it was 6.41 upbm affinity estimate (log intensity, higher = more binding, comparable within an allelic series); with HESX1 [3], 6.62 upbm affinity estimate (log intensity, higher = more binding, comparable within an allelic series); with HESX1 [4], 6.56 upbm affinity estimate (log intensity, higher = more binding, comparable within an allelic series); with HESX1 [7], 6.62 upbm affinity estimate (log intensity, higher = more binding, comparable within an allelic series).
